# Reference: PubChem BioAssay AID686979 (National Center for Advancing Translational Sciences (NCATS), 2013)
# The whole screen tested about 420,000 compounds, of which about 50,000 (12%) were called active. Inconclusive results (about 26%) are left out. The call rests on the fitted dose curve; in most records, active means well fitted inhibition curve with a large enough effect; inconclusive means small, poorly fitted or top-dose-only effect; inactive means flat fitted curve, though single readings scatter. Shown is part of a subset that was picked to be rich in actives. Where a call stands in place of a potency, no number is given.
# Assay: qHTS for Inhibitors of human tyrosyl-DNA phosphodiesterase 1 (TDP1): qHTS in cells in presence of CPT; further: nearly all actives have a fitted effect of over 55% in size
# Settings: chicken DT40 Tdp1-/-;hTDP1 cells + 20 nM CPT, ATP luminescence, 48 h; series mostly up to 46.2 µM
# Outline: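 Chicken DT40 Tdp1-/- cells stably complemented with human TDP1 were seeded at 400 cells/well in medium containing 20 nM camptothecin, exposed to pin-transferred compounds, and grown at 37 °C for at least 48 hr. Viability was read as ATP luminescence.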
# Potency means the concentration at half of the fitted maximal effect.
Compound,Potency,"activity change, negative = growth inhibition"
CC(=O)c1cnc(SCCN2C(=O)c3ccccc3C2=O)nc1C,inactive,
C[C@H](CO)N1C[C@H](C)[C@@H](CN(C)S(=O)(=O)c2ccc(Oc3ccccc3)cc2)OCc2cn(nn2)CCCC1=O,inactive,
CCOC(=O)c1c(C)c(C(=O)NCCc2ccc(S(N)(=O)=O)cc2)c(C)n1CC,inactive,
COc1ccc(N2CCN(C(=O)c3cn(C)c4ccc(S(=O)(=O)N5CCOCC5)cc4c3=O)CC2)cc1,inactive,
COc1ccc(CN2CC(C(=O)NCCc3ccc(Cl)cc3)CC2=O)cc1 (centres undefined),inactive,
Cc1ccc2c(c1)N(CC(=O)NCC1CCCO1)C(=O)CO2 (centres undefined),inactive,
CCOC(=O)c1cccc(NC(=O)CCOc2ccccc2)c1,inactive,
Cc1cccc(N(CC(=O)Nc2ccc(-c3nc4ccc(C)cc4s3)cc2)S(C)(=O)=O)c1,13 µM (active),
CC(C)OC(=O)c1ccc(COc2ccc3ccc(=O)oc3c2)o1,inactive,
C/C(Cn1nnc2ccccc21)=N\OC(=O)c1cc(F)c(F)cc1Cl,inactive,
CN1CCn2cnc(C(=O)NCC(=O)OC(C)(C)C)c2C1=O,inactive,
NC(=O)COc1ccc2c3c(c(=O)oc2c1)CCCCC3,inactive,
CC(=O)C1C(c2ccc(Cl)cc2)c2c(n[nH]c2C)CC1(C)O (centres undefined),inactive,
O=C(NC1CCCCC1)C1CCC(CNS(=O)(=O)c2ccccc2)CC1 (centres undefined),inactive,
COc1ccc(CNC(=O)COc2cccnc2[N+](=O)[O-])cc1,inactive,
COC(=O)/C(=C\Nc1ccccc1)NC(=O)c1ccc(Cl)cc1Cl,inactive,
CC(=O)c1ccc(S(=O)(=O)Nc2ccc(-c3ccc4nncn4n3)cc2)cc1,inactive,
C=C(C)CNC(=O)c1ccc(OC2CCN(C(=O)COC)CC2)cc1,inactive,
OC(CN=c1sc2ccccc2n1CC(O)COc1ccccc1)COc1ccccc1 (centres undefined),25.9 µM (active),
CC(C)c1ccc(NC(=O)c2ccc3c(O)c(S(=O)(=O)c4ccccc4)c(=O)[nH]c3c2)cc1,inactive,
CC(C)c1ccc(NC(=O)COC(=O)c2ccc(CN3CCCC3=O)cc2)cc1,inactive,
Cc1cc(O)ccc1-c1cnc2ccccc2n1,inactive,
O=C(Cc1ccc([N+](=O)[O-])cc1)N/N=C/c1ccco1,inactive,

Compound,Potency,"activity change, negative = growth inhibition"
CCCn1c(C(O)c2cc(OC)ccc2OC)nc2ccccc21 (centres undefined),inactive,
CN(C)CCNC(=O)Nc1cccc(Cl)c1Cl,inactive,
COc1ccc(-c2nnc(NC(=O)CS(=O)(=O)c3ccc(Cl)cc3)o2)c(OC)c1,inactive,
CCN(CC)S(=O)(=O)c1ccc(Cl)c(NC(=O)c2ccncc2)c1,inactive,
Cc1ccccc1CN1C(=O)CSCC1(C)C(=O)Nc1c(C)cccc1C (centres undefined),inactive,
O=C(NC(=S)Nc1ccc(Cl)cc1Cl)C1CC1,20.6 µM (active),
Cc1ccc(Cn2c(=O)n(-c3ccc(C)cc3)c(=O)c3c2c2cc(C)ccc2n3C)cc1,inactive,
CCc1nc2sc(C(=O)O)c(N)c2c2c1CCCC2,inactive,
COc1ccc(-c2cc(-c3nc(-c4cc(OC)c(OC)c(OC)c4)no3)[nH]n2)c(OC)c1,20.6 µM (active),
CCc1nnc(NC(=O)C2CCCN2S(=O)(=O)c2ccccc2)s1 (centres undefined),inactive,
CCOc1ccc(CCNC(=O)c2cc3c(=O)n(C)c4ccccc4c3n2C)cc1,20.6 µM (active),
O=C(COc1ccccc1)NCc1ccc2c(c1)CCN2C(=O)c1ccc(F)cc1,16.4 µM (active),
COc1cc(OC)cc(C(=O)NNC(=O)Cc2cccs2)c1,inactive,
O=C1OC(OC(=O)c2ccccc2Br)C(N2CCOCC2)=C1Cl (centres undefined),inactive,
Cc1cnc(NC(=O)c2ccc(Cl)nc2)s1,inactive,
COC(=O)CN1C(C)=Nc2ccc(Br)cc2C1c1ccccc1 (centres undefined),inactive,
CCOC(=O)Nc1ccc(S(=O)(=O)N(C)C(C)C)cc1,inactive,
CC1=C(C(=O)N2CCOCC2)CC(CC(=O)NCCCN(C)C)C(=O)N1Cc1ccc(C(C)(C)C)cc1 (centres undefined),inactive,
COc1ccc(NC(=O)[C@H](NC(=O)[C@@H]2Cc3ccccc3CN2)c2ccccc2)cc1,inactive,
N/C(=N\OC(=O)CCCC(=O)O)c1ncc(C(F)(F)F)cc1Cl,inactive,
CCOC(=O)c1c(NC(=S)Nc2ccccc2C)sc2c1CCC2,inactive,
O=C1COc2ccc(S(=O)(=O)Nc3ccc(OC(F)(F)F)cc3)cc2N1,inactive,
CC1(OC(=O)CCc2ccccc2)C(=O)C=C2C=C(c3ccc(C#N)cc3)N(CCc3ccccn3)C=C2C1=O (centres undefined),inactive,

Compound,Potency,"activity change, negative = growth inhibition"
CC(=O)Nc1cccc(-c2cnc3ccccc3n2)c1,inactive,
COc1ccc(/C(O)=C2\C(=O)C(=O)N(Cc3ccco3)C2c2ccc(OC)cc2OC)cc1 (centres undefined),29.1 µM (active),
COc1ccc(-c2noc(-c3ccc(N4CCN(c5ccccc5)CC4)c([N+](=O)[O-])c3)n2)cc1OC,23.1 µM (active),
Cc1ccc(-n2c3nc(=O)[nH]c(=O)c-3cc3c(Cl)cccc32)cc1,1.46 µM (active),
O=C(NCCCn1ccnc1)C(=O)c1cn(CC(=O)N2CCCCCC2)c2ccccc12,inactive,
CCN(CC)c1ccc(/C=N/NC(=O)CNC(=O)c2cccnc2)cc1,inactive,
O=C(CCSc1ccccc1)N1CCN(c2ccccc2F)CC1,inactive,
CCc1cc2c(NC3CCCC3)ncnc2s1,7.31 µM (active),
Cc1ccc(NC(=S)NC2CCCC2)cc1,inactive,
CCN(CC(=O)NCC(=O)Nc1cccc(C)c1C)Cc1ccccc1,inactive,
COCCN(C(=O)CSCc1ccc(C)cc1)c1c(N)n(CC(C)C)c(=O)[nH]c1=O,inactive,
C[C@@H]1CN([C@H](C)CO)C(=O)CCCn2cc(nn2)CO[C@H]1CN(C)S(=O)(=O)c1ccc(Oc2ccccc2)nc1,inactive,
CCOc1ccc(N/C(N)=N/c2nc(C)c(C)c(=O)[nH]2)cc1,inactive,
COc1ccccc1C(c1nnnn1CC1CCCO1)N1CCN(c2ccccc2)CC1 (centres undefined),inactive,
COC(C)C(C(=O)OCC1=CCN2CC[C@H](O)[C@@H]12)C(C)C (some centres undefined),,-27.6% [at 9.04 µM] (inactive)
COc1ccc(C)cc1S(=O)(=O)Nc1cc2c3c(c1)CCC(=O)N3CCC2,inactive,
O=C1/C(=C/c2cccs2)CCc2ccccc21,inactive,
CCc1noc(C)c1C(=O)N1CCCC(N2CCN(c3ccc(F)cc3)CC2)C1 (centres undefined),inactive,
O=C(CSC(=S)N1CCOCC1)c1cc(Br)cc(Br)c1O,inactive,
Cc1nc2sccn2c(=O)c1S(=O)(=O)NCCc1ccccc1,inactive,
CCOC(=O)N1CCN(Cc2nnc(-c3ccccc3Cl)o2)CC1,inactive,
CCC(C)c1ccc(NC(=O)COC(=O)C2CCCC2)cc1 (centres undefined),inactive,
CC1CCCN(CC(=O)Nc2cc(Cl)ccc2Oc2ccccc2)C1 (centres undefined),25.9 µM (active),
